From PubChem BioAssay (EPA / NIEHS)
Inconclusive results are not listed. The source made the active and inactive calls. Rule for the calls, unless noted: active = hit-call score of the fitted dose curve at least 0.9, where 1 is the maximum; inconclusive = response in the unintended direction; inactive = score below 0.9.

How the values were obtained:
[1] = ATG_TAL_CIS: Attagene CIS-FACTORIAL HepG2 Assay for human TAL Basal Promoter (AID 2282966; active = hit-call score of the fitted dose curve at least 0.9, where 1 is the maximum; inactive = score below 0.9;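 note: background control endpoint measuring basal TAL promoter reporter mRNA not a specific factor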); conditions: HepG2 Attagene cis-factorial TAL promoter reporter; actives raise or lower the signal
In short: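 Steps: transfect HepG2 with multiple reporter transcription units; dose 24 h; isolate RNA, reverse-transcribe, PCR-amplify, label with 6-FAM, digest with HpaI; resolve by capillary electrophoresis. Bidirectional fitting against DMSO baseline.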

[2] = ATG_TGFb_CIS: Attagene CIS-FACTORIAL HepG2 Assay for human Transforming Growth Factor (TGF) (AID 2282967; active = hit-call score of the fitted dose curve at least 0.9, where 1 is the maximum; inactive = score below 0.9); conditions: HepG2 Attagene CIS TGFb reporter, mRNA transcription; actives raise or lower the signal
In short: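 Liver HepG2 line, cis-factorial reporter panel, 24 h dosing. Quantitation: RT-PCR products labeled with 6-FAM, cut with HpaI, resolved by capillary electrophoresis; DMSO-referenced bidirectional analysis.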

[3] = ATG_VDRE_CIS: Attagene CIS-FACTORIAL HepG2 Assay for human Vitamin D Receptor Element (VDRE) (AID 2282968; active = hit-call score of the fitted dose curve at least 0.9, where 1 is the maximum; inactive = score below 0.9); conditions: HepG2 VDRE cis-reporter transcription, actives raise or lower the signal
In short: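 In transiently transfected HepG2 liver cells, gain or loss of reporter mRNA after 24 h exposure is scored relative to DMSO, using fluorescence detection by capillary electrophoresis of RT-PCR products.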

[4] = target: X-box-binding protein 1 (Homo sapiens) (UniProt P17861); test: ATG_Xbp1_CIS: Attagene CIS-FACTORIAL HepG2 Assay for human X-box Binding Protein 1 (XBP1) (AID 2282972; active = hit-call score of the fitted dose curve at least 0.9, where 1 is the maximum; inactive = score below 0.9); conditions: HepG2 XBP1 cis-element reporter, Attagene multiplex; actives raise or lower the signal
In short: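 After a 24-hour chemical exposure of HepG2 cells carrying cis-regulated reporters, reporter mRNA levels are assessed. Quantification uses RT-PCR, 6-FAM labelling and capillary electrophoresis. Gain- or loss-of-signal is fitted against DMSO.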

[5] = ATG_M_19_TRANS: Attagene TRANS-FACTORIAL HepG2 Assay for M19 Transcription Factor (Internal Marker) (AID 2282974); conditions: HepG2 Attagene TRANS-FACTORIAL M19 internal marker reporter
In short: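 Background-control readout: after 24 h chemical exposure of transfected HepG2 carrying GAL4-driven reporter units, RNA was reverse-transcribed, amplified, fluorescently labeled and sized by capillary electrophoresis; gain-of-signal fit against DMSO.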

[6] = target: Oxysterols receptor LXR-beta (Homo sapiens) (UniProt P55055); test: ATG_LXRb_TRANS: Attagene TRANS-FACTORIAL HepG2 Assay for human Liver X Receptor beta (LXRb) (AID 2282981); conditions: HepG2 Attagene TRANS GAL4-LXRb reporter, mRNA
In short: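 Cells: HepG2, transiently transfected with GAL4-UAS reporter units plus LXRb-Gal4 fusion. Treatment: 24 h. Detection: reporter mRNA by RT-PCR, 6-FAM labelling, HpaI digestion, capillary electrophoresis.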

[7] = target: Transcriptional activator Myb (Homo sapiens) (UniProt P10242); test: ATG_Myb_CIS: Attagene CIS-FACTORIAL HepG2 Assay for human Myeloblastosis (Myb) Proto-Oncogene Transcription Factor (AID 2282986; active = hit-call score of the fitted dose curve at least 0.9, where 1 is the maximum; inactive = score below 0.9); conditions: HepG2 Attagene CIS-FACTORIAL Myb reporter transcription; actives raise or lower the signal
In short: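 Reporter mRNA is quantified by RT-PCR and capillary electrophoresis 24 h after dosing HepG2 cells transfected with cis-regulated reporter units, which track endogenous transcription factor activity. Gain and loss of signal are fitted versus DMSO baseline.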

[8] = target: Nuclear respiratory factor 1 (Homo sapiens) (UniProt Q16656); test: ATG_NRF1_CIS: Attagene CIS-FACTORIAL HepG2 Assay for human Nuclear Respiratory Factor 1 (NRF1) Orphan Gene (AID 2282987; active = hit-call score of the fitted dose curve at least 0.9, where 1 is the maximum; inactive = score below 0.9); conditions: HepG2 NRF1 cis-element reporter, Attagene multiplex; actives raise or lower the signal
In short: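 Endogenous NRF1-driven reporter transcription in transfected HepG2 cells after 24 h treatment. Readout: RT-PCR products, 6-FAM labelled and resolved by capillary electrophoresis; changes fitted both directions relative to DMSO.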

[9] = target: Estrogen receptor (Homo sapiens) (UniProt P03372); test: ATG_ERa_TRANS: Attagene TRANS-FACTORIAL HepG2 Assay for human Estrogen Receptor alpha (ERa) (AID 2282970); conditions: HepG2 Attagene TRANS ERa GAL4 reporter, mRNA
In short: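 Multiplexed cell-based reporter format in HepG2: chimeric ERa-Gal4 protein drives GAL4-UAS reporter transcription. Fluorescent reporter mRNA quantified by capillary electrophoresis 24 hours after dosing; endpoint fitted as signal gain against DMSO.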

[10] = ATG_Hpa5_TRANS: Attagene TRANS-FACTORIAL HepG2 Assay for human GAL4-Hpa5 Hepatocyte Transcription Factor Basal Promoter (AID 2282975); conditions: HepG2 Attagene GAL4-Hpa5 transcription reporter;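 note: hits are increases in reporter mRNA over DMSO baseline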
In short: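 Basal-promoter GAL4 background control within the HepG2 trans-factorial panel of transiently transfected reporter units. Reporter mRNA is measured 24 h after dosing by RT-PCR and capillary electrophoresis, fitted for gain of signal versus DMSO.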

[11] = target: Bile acid receptor (Homo sapiens) (UniProt Q96RI1); test: ATG_FXR_TRANS: Attagene TRANS-FACTORIAL HepG2 Assay for Farnesoid X Receptor (FXR) (AID 2282979); conditions: HepG2 Attagene TRANS FXR-GAL4 reporter transcription;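 note: hits raise reporter mRNA above DMSO so AC50 marks FXR activation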
In short: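 After 24 h chemical treatment of transfected HepG2 cells, GAL4-UAS reporter transcripts driven by an exogenous FXR-GAL4 fusion were measured by RT-PCR and capillary electrophoresis. Increases over DMSO were fitted.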

[12] = target: Oxysterols receptor LXR-alpha (Homo sapiens) (UniProt Q13133); test: ATG_LXRa_TRANS: Attagene TRANS-FACTORIAL HepG2 Assay for human Liver X Receptor alpha (LXRa) (AID 2282980); conditions: HepG2 Attagene TRANS reporter, LXRa transactivation
In short: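 In this multiplexed TRANS system, compounds act on HepG2 cells carrying GAL4-UAS reporter units and a receptor-GAL4 fusion for 24 h. Induced reporter RNA is amplified, fluorescently labelled and sized by capillary electrophoresis, with DMSO as baseline.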

[13] = ATG_M_06_TRANS: Attagene TRANS-FACTORIAL HepG2 Assay for M06 Transcription Factor (Internal Marker) (AID 2282983); conditions: HepG2 Attagene TRANS M06 internal marker reporter;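 note: reporter transcript level by RT-PCR then capillary electrophoresis fluorescence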
In short: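 Internal-marker background readout from a multiplexed TRANS reporter system in HepG2; 24 h dosing; mRNA induction quantified by RT-PCR plus capillary electrophoresis fluorescence; DMSO as negative control and baseline.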

[14] = ATG_M_32_TRANS: Attagene TRANS-FACTORIAL HepG2 Assay for M32 Transcription Factor (Internal Marker) (AID 2282984); conditions: HepG2 Attagene TRANS M32 internal marker reporter
In short: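 Using transiently transfected HepG2 cells exposed to test chemicals for 24 h, reporter transcripts are converted to labelled cDNA fragments and quantified by capillary electrophoresis. DMSO defines the activity baseline.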

[15] = target: Nuclear receptor subfamily 1 group I member 3 (Homo sapiens) (UniProt Q14994); test: ATG_CAR_TRANS: Attagene TRANS-FACTORIAL HepG2 Assay for human Constitutive Androstane Receptor (CAR) (AID 2282969); conditions: HepG2 Attagene TRANS-FACTORIAL CAR reporter;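 note: activators raise reporter mRNA above DMSO so AC50 marks induction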
In short: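 Readout is reporter mRNA induction, quantified by fluorescent primer extension and capillary electrophoresis after RT-PCR. Cells were HepG2 transiently carrying chimeric NR-Gal4 constructs with GAL4-UAS reporters, treated for 24 h; activity scored upward from DMSO.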

[16] = target: Nuclear receptor subfamily 4 group A member 2 (Homo sapiens) (UniProt P43354); test: ATG_NURR1_TRANS: Attagene TRANS-FACTORIAL HepG2 Assay for human Nuclear Receptor Related Protein 1 (NURR1) (AID 2282985); conditions: HepG2 Attagene TRANS reporter, mRNA readout
In short: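 Cells: HepG2, transiently transfected. Exposure: 24 h. Detection: fluorescence of labelled RT-PCR products separated by capillary electrophoresis; upward fit versus DMSO.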

[17] = ATG_GAL4_TRANS: Attagene TRANS-FACTORIAL HepG2 Assay for GAL4 (Internal Marker) (AID 2282976); conditions: HepG2 Attagene TRANS GAL4 internal marker reporter
In short: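 Liver HepG2 line bearing multiplexed GAL4-UAS reporter constructs; 24 h chemical treatment. Transcripts were quantified as fluorescent fragments on capillary electrophoresis after RT-PCR and HpaI cut, with activity fitted upward from DMSO.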

Nuclear receptor subfamily 4 group A member 2 (Homo sapiens), sequence (P43354 whole entry, looked up): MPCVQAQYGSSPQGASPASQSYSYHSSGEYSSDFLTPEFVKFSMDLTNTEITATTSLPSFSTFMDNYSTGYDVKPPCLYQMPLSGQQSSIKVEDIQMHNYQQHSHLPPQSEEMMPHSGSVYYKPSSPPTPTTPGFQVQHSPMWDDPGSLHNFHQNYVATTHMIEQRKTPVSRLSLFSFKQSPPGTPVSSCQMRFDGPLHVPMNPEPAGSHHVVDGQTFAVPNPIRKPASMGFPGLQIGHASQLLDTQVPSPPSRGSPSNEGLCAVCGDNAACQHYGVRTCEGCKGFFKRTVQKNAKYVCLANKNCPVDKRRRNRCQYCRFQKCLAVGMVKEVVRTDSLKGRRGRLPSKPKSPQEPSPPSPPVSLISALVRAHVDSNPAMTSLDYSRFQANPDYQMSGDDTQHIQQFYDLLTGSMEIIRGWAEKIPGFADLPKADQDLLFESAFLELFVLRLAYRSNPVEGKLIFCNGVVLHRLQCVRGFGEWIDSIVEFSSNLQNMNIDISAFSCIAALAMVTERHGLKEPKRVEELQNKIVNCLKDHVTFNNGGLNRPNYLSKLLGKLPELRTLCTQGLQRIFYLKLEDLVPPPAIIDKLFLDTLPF
Estrogen receptor (Homo sapiens), sequence (P03372 whole entry, looked up, the tested form may be a part): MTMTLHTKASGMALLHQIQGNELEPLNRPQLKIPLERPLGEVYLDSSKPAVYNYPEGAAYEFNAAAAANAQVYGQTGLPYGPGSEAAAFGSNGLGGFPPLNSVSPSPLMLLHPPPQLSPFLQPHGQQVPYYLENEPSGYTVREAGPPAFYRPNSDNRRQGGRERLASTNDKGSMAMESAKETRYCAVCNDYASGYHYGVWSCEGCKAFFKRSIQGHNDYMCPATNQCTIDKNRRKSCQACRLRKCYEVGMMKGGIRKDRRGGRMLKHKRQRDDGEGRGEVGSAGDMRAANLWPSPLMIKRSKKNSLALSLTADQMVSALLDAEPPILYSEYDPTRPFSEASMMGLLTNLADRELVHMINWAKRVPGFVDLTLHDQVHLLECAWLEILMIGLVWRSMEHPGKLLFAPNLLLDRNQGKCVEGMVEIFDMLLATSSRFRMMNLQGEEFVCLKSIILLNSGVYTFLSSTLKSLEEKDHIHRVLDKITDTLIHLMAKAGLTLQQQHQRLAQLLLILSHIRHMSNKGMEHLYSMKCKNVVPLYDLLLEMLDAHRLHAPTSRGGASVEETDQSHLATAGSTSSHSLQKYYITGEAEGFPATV
Bile acid receptor (Homo sapiens), sequence (Q96RI1 whole entry, looked up, the tested form may be a part): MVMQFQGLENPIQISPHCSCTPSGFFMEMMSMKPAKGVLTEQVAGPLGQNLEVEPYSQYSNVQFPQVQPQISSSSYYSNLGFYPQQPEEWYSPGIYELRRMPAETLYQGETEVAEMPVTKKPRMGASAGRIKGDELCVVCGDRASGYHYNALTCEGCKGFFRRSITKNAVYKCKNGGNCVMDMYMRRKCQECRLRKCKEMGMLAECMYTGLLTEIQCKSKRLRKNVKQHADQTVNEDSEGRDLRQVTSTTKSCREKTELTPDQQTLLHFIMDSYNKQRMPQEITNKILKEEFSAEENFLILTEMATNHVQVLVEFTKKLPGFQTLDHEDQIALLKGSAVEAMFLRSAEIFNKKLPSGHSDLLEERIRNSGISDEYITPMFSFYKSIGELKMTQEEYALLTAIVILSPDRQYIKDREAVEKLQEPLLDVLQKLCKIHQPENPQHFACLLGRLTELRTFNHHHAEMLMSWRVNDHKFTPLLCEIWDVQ
X-box-binding protein 1 (Homo sapiens), sequence (P17861 whole entry, looked up): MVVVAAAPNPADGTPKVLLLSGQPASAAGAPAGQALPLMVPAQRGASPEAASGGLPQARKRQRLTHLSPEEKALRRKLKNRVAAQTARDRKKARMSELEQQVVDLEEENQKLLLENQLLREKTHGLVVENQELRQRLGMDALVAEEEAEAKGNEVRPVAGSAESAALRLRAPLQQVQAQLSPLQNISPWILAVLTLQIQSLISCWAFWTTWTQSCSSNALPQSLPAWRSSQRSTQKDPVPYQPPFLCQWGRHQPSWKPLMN
Transcriptional activator Myb (Homo sapiens), sequence (P10242 whole entry, looked up): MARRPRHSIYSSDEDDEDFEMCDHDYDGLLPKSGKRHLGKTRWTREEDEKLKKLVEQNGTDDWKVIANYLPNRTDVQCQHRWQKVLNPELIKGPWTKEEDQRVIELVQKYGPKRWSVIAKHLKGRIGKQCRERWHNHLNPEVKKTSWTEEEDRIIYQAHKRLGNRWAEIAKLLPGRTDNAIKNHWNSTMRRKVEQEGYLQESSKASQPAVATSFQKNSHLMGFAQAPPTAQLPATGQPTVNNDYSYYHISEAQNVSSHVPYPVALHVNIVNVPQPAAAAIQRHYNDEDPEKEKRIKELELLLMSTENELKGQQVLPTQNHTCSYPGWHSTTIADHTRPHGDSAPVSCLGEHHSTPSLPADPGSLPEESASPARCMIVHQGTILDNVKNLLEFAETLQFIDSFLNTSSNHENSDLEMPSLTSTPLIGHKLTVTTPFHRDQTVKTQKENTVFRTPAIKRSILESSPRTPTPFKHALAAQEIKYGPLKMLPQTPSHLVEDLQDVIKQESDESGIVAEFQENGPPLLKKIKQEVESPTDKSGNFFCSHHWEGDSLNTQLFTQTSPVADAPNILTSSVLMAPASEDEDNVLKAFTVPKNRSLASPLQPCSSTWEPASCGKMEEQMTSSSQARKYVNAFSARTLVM
Oxysterols receptor LXR-alpha (Homo sapiens), sequence (Q13133 whole entry, looked up, the tested form may be a part): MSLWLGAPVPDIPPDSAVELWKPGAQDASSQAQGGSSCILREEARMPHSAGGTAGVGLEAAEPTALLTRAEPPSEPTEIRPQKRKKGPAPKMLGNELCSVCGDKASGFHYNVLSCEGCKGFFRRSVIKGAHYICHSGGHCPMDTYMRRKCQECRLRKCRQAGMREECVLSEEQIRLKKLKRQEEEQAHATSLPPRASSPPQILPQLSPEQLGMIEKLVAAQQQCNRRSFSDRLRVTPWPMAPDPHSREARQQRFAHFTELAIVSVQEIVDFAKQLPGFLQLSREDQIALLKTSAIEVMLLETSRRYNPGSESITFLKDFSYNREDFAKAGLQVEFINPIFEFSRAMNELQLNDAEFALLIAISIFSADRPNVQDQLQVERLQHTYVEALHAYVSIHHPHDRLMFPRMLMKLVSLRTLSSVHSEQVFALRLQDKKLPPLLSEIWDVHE
Nuclear respiratory factor 1 (Homo sapiens), sequence (Q16656 whole entry, looked up): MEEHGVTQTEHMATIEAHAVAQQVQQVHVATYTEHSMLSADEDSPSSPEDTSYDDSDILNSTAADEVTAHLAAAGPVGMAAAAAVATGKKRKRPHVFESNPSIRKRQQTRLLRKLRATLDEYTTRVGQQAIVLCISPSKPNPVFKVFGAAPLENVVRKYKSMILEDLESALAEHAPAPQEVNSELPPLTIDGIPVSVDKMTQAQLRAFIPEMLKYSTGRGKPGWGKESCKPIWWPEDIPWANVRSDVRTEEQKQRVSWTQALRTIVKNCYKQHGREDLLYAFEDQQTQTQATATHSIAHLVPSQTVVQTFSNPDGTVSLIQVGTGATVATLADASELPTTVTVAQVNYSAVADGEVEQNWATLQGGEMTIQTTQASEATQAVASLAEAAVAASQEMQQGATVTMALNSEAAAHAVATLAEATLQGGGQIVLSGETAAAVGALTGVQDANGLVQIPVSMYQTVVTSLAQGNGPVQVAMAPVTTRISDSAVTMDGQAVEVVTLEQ
Nuclear receptor subfamily 1 group I member 3 (Homo sapiens), sequence (Q14994 whole entry, looked up, the tested form may be a part): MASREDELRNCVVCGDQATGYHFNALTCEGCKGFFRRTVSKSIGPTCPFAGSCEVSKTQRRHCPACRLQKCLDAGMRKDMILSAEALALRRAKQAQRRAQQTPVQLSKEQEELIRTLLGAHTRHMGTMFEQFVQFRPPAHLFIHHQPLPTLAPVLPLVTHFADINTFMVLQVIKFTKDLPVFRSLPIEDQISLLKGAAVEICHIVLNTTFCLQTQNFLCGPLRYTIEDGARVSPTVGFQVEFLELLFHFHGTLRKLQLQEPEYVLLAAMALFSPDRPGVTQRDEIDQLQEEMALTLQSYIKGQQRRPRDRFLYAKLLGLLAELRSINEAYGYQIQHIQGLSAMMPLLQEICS
Oxysterols receptor LXR-beta (Homo sapiens), sequence (P55055 whole entry, looked up, the tested form may be a part): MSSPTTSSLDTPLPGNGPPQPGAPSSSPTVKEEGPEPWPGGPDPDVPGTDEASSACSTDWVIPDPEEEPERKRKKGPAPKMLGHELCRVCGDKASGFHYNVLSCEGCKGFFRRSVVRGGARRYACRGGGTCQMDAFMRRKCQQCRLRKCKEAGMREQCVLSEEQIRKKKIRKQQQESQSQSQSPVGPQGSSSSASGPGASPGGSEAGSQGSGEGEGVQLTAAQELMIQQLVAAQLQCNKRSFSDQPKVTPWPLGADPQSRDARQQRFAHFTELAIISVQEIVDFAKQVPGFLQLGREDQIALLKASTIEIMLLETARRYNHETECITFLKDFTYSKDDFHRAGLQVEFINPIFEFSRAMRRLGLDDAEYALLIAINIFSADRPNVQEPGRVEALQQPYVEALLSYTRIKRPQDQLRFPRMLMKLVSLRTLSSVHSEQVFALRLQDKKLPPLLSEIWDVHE

| Compound | outcome [1] | outcome [2] | outcome [3] | outcome [4] | outcome [5] | outcome [6] | outcome [7] | outcome [8] | AC50 [3] | outcome [9] | outcome [10] | outcome [11] | outcome [12] | outcome [13] | outcome [14] | outcome [15] | AC50 [9] | outcome [16] | AC50 [4] | outcome [17] |
| --- | --- | --- | --- | --- | --- | --- | --- | --- | --- | --- | --- | --- | --- | --- | --- | --- | --- | --- | --- | --- |
| C=CCOC(=O)C(C)(C)OC(=O)c1cc(-n2c(=O)cc(C(F)(F)F)n(C)c2=O)ccc1Cl | inactive | inactive | inactive | inactive | inactive | inactive | inactive | inactive |  |  |  |  |  |  |  |  |  |  |  |  |
| CN=C=S | inactive | inactive |  | inactive |  | inactive | inactive | inactive | 50 µM (active) | inactive | inactive | inactive | inactive | inactive | inactive |  |  |  |  |  |
| CC1(C)C(C(=O)OC(C#N)c2cccc(Oc3ccccc3)c2)C1(C)C (stereo unspecified) | inactive | inactive |  | inactive |  | inactive | inactive | inactive | 6.46 µM (active) |  | inactive | inactive |  | inactive | inactive | inactive | 21.3 µM (active) | inactive |  |  |
| COP(=S)(OC)Oc1ccc([N+](=O)[O-])c(C)c1 | inactive | inactive |  |  | inactive | inactive |  | inactive | 34.1 µM (active) |  |  | inactive | inactive | inactive | inactive | inactive | 17.9 µM (active) | inactive | 50 µM (active) | inactive |
| CCNP(=S)(OC)O/C(C)=C/C(=O)OC(C)C (stereo unspecified) | inactive | inactive |  | inactive |  | inactive |  | inactive | 13.8 µM (active) |  |  |  | inactive | inactive |  | inactive | 31.9 µM (active) | inactive |  |  |
| Nc1c(Cl)c(Cl)nc(C(=O)O)c1Cl | inactive | inactive |  | inactive | inactive | inactive | inactive | inactive |  | inactive | inactive |  |  |  | inactive |  |  | inactive |  |  |
| CC(C)Nc1nc(Cl)nc(NC(C)C)n1 | inactive | inactive | inactive | inactive |  | inactive | inactive | inactive |  | inactive | inactive |  | inactive | inactive | inactive | inactive |  | inactive |  |  |
| COc1cc(Cl)c(OC)cc1Cl | inactive | inactive | inactive | inactive | inactive | inactive |  | inactive |  | inactive | inactive |  | inactive | inactive | inactive |  |  |  |  |  |
| CCCC(=NOCC)C1=C(O)CC(CC(C)SCC)CC1=O (stereo unspecified) | inactive | inactive | inactive | inactive | inactive | inactive |  | inactive |  | inactive | inactive |  | inactive |  | inactive | inactive |  | inactive |  |  |
